“And” between values parts separate entries of the source, which are not always exact repeats. Equal entries are not always repeated. Inconclusive results are not listed. Entries that show only a call come without a potency. A structure can be active in one record and inactive in another. The source made the active and inactive calls. Calls follow the shape of the full dose curve.

The experiment in a line: Nuclear factor erythroid 2-related factor 2/antioxidant responsive element (Nrf2/ARE) small molecule agonists: luciferase reporter gene qHTS assay in human keratinocytes (AID 1919969). Also: nearly all actives have a fitted effect of over 35% in size.
Potency is read from the fitted curve at half-maximal effect.

As for `N#CC(Br)Br`, the Potency result was “inactive”.

On to `Cl[C@H]1OCCO[C@@H]1Cl`, for which the Potency result is “inactive”.

For `CC1(C)CC(=O)CC(C)(C)N1[O]`, the Potency entry was “inactive”.

Turning to `Cc1cc(O)ccc1Cl`, the Potency entry is “inactive”.

As to `COc1ccc(C=O)cc1OC`, the Potency is 69.3 µM (active) and inactive.

Regarding `CCCN(CCC)N=O`, the Potency result was “inactive”.

As for `Cc1nn(-c2cc(NS(C)(=O)=O)c(Cl)cc2Cl)c(=O)n1C(F)F`, the Potency entry was “inactive”.

Take `Cc1cnc[nH]1`: the Potency result was “inactive”.

Turning to `COc1ccc2c3c1O[C@H]1[C@H](O)CC[C@H]4[C@@H](C2)N(C)CC[C@@]341`, the Potency result was “inactive”.

With `OCC(O)CCl` (stereo not given), the Potency result is “inactive”.

For the compound `ClCC(Cl)(Cl)Cl`, the Potency entry was “inactive”.

On to `COc1cc2c(cc1OC)[C@@]13CCN4CC5=CCO[C@H]6CC(=O)N2[C@H]1[C@H]6[C@H]5C[C@H]43`, for which the Potency result is “inactive”.

Regarding `CC(C)(C)CC(C)(C)c1ccc(O)cc1`, the Potency result was “inactive”.

In the case of `CN(C)CCc1c[nH]c2cccc(OP(=O)(O)O)c12`, the Potency result was “inactive”.

With `CCCCCCCCCCCCCCCC[N+](C)(C)C`, the Potency entry was “inactive”.

As for `Cc1cc(Cl)ccc1N`, the Potency result was “inactive”.

Regarding `CCCCN(CCCC)N=O`, the Potency entry is “inactive”.

For `Cl/C=C/CCl`, the Potency result was “inactive”.

For the compound `O=S(=O)(c1ccc(O)cc1)c1ccc(O)cc1`, the Potency result is “inactive”.

Consider `Oc1cc(Cl)c(Cl)cc1Cl`, for which the Potency result was “inactive”.

With `COP(=S)(OC)Oc1ccc(SC)c(C)c1`, the Potency entry was “inactive and 24.3 µM (active)”.

With `CCNCC`, the Potency entry was “inactive”.

Turning to `CNC(=O)O/N=C/C(C)(C)SC`, the Potency result is “inactive”.

Turning to `C[C@H]1CCCC(=O)CCC/C=C/c2cc(O)cc(O)c2C(=O)O1`, the Potency entry is “inactive”.

For the compound `O=C(Cl)C(Cl)Cl`, the Potency result was “inactive”.

As for `CCCCCCCCCCCOC(=O)c1ccccc1C(=O)OCCCCCCCCCCC`, the Potency entry is “inactive”.

In the case of `CC1COC2(c3ccccc3Cl)c3cc(Cl)ccc3NC(=O)CN12` (stereo not given), the Potency result is “inactive”.

`Cc1ccc(N)c(C)c1`: the Potency result is “inactive”.

As to `CO[C@@H]1[C@H](OC(=O)NC(=O)CCl)CC[C@]2(CO2)[C@H]1[C@@]1(C)O[C@@H]1CC=C(C)C`, the Potency is 16.7 µM (active).

For `CON(C)C(=O)Nc1ccc(Cl)cc1`, the Potency result is “inactive”.

`C=CC(C)=O`: the Potency was 5.97 µM (active).

On to `CCN(N=O)C(N)=O`, for which the Potency entry is “inactive”.

On to `Nc1ccc(Oc2ccc(N)cc2)cc1`, for which the Potency entry was “inactive”.

For `CCOP(=O)(OCC)Oc1ccc([N+](=O)[O-])cc1`, the Potency result was “inactive”.

For the compound `O=[N+]([O-])c1ccc(CBr)cc1`, the Potency result is “inactive”.

For the compound `C[C@]12CC[C@H]3[C@@H](CC[C@@]45O[C@@H]4C(O)=C(C#N)C[C@]35C)[C@@H]1CC[C@@H]2O`, the Potency is 68.6 µM (active) and inactive.

Take `COCCl`: the Potency entry was “inactive”.

Regarding `CCCCC(CC)C(=O)Cl` (stereo not given), the Potency entry was “inactive”.

Take `CCCCCCCCCCCCCCCCCC(=O)O`: the Potency is 48.2 µM (active) and inactive.

Take `NNC(=O)c1ccccc1`: the Potency is 56 µM (active).

Consider `ClC(Cl)=C(Cl)C(Cl)=C(Cl)Cl`, for which the Potency entry was “inactive”.

In the case of `CC(C)CC(C)(c1ccc(O)cc1)c1ccc(O)cc1`, the Potency entry is “inactive”.

For `CCC(=O)c1ccccc1`, the Potency result is “inactive”.

`CCCCCCCCCCCCCCCC[n+]1ccccc1`: the Potency entry was “inactive”.

On to `COc1cccc(C=O)c1`, for which the Potency entry was “inactive”.

Consider `O=[N+]([O-])c1ccccc1-c1ccccc1`, for which the Potency result is “inactive”.

For the compound `CCOP(=S)(OCC)Oc1cnc2ccccc2n1`, the Potency result was “inactive”.

Turning to `Nc1ccc(-c2ccc(N)c(N)c2)cc1N`, the Potency entry was “inactive and 68.6 µM (active)”.

Regarding `Oc1c(Br)cc(Br)cc1Br`, the Potency entry was “inactive”.

Turning to `CCCC(C)(COC(N)=O)COC(N)=O`, the Potency result is “inactive”.

For the compound `CCOC(=O)CC(SP(=O)(OC)OC)C(=O)OCC` (stereo not given), the Potency result is “inactive and 61.1 µM (active)”.

Consider `NCC(O)c1ccc(O)cc1` (stereo not given), for which the Potency result is “inactive”.

In the case of `C1CN2CCN1CC2`, the Potency entry is “inactive”.

Consider `O=C1C2CC=CCC2C(=O)N1SC(Cl)(Cl)Cl` (stereo not given), for which the Potency was 54.3 µM (active) and 7.57 µM (active).

Consider `O=C1CCCN1`, for which the Potency entry is “inactive”.

With `CC(O)CN1CCN(CC(=O)[O-])CCN(CC(=O)[O-])CCN(CC(=O)[O-])CC1.[Gd+3]` (stereo not given), the Potency entry was “inactive”.

With `OCC(O)CO`, the Potency result is “inactive”.

As for `CCCC[n+]1ccc(C)cc1`, the Potency entry was “inactive”.

As to `CCCCCCCCCCCCCCCCn1cc[n+](C)c1`, the Potency entry was “inactive”.

Regarding `Nc1ccc(Br)cc1`, the Potency was 68.5 µM (active) and inactive.

The record behind these values is PubChem BioAssay (Tox21).
